Compounds with a hit are over-represented: about 11% of the library has one in this group of screens.
PNC inhibitor: blocks assembly of the perinucleolar compartment; PC3M PTB-GFP, PNC prevalence imaging, 16 h; active compounds read low; activity change (PNC), negative = inhibition, % at 10 µM; actives 3.1% (n = 140,000);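 active = readout at or below -70, meaning at least 70% loss of cells showing the perinucleolar compartment, a nuclear body marking cancer cells; inconclusive = readout between -30 and a set limit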;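 note: plate controls were DMSO wells for no effect and camptothecin positive control wells for full effect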
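Read-out is percentage of cells bearing a perinucleolar compartment, from automated 20x imaging of fixed, Hoechst-stained PC3M PTB-GFP cells. Cells were seeded 4 h, then exposed 16 h to compound (23 nl of library stock) in duplicate plates.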
HPGD inh: HPGD (human) dehydrogenase inhibition. purified HPGD, NADH fluorescence kinetic, PGE2 substrate. P15428. actives 4.3% (n = 150,000). Potency, µM, for inactives: top-dose activity change, negative = inhibition, hits mostly inhibitors; note: potency is the fitted concentration of half-maximal effect
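20 nM HPGD preincubated 15 min at room temperature with compound in 50 mM Tris-HCl pH 8, 0.01% Tween 20. Started with 1 mM NAD+ and 30 uM prostaglandin E2; NADH fluorescence (360/450 nm) read 5 times over 30-s intervals, last minus first.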
KDM4E inh: JMJD2E (human) inhibition | JMJD2E catalytic domain, FDH-coupled NADH fluorescence (FDH is formaldehyde dehydrogenase) | Potency, µM (top dose mostly 57.1 µM), for inactives: at the top dose activity change, negative = inhibition, most hits filed as inhibitors | actives 1.6% (n = 230,000) | AID 2147;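 note: potency is the fitted concentration of half-maximal effect; 0% = wells with enzyme and -100% = buffer wells without enzyme; nearly all actives have a fitted effect of over 50% in size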
Target sequence (B2RXH2 1-337 limits assumed): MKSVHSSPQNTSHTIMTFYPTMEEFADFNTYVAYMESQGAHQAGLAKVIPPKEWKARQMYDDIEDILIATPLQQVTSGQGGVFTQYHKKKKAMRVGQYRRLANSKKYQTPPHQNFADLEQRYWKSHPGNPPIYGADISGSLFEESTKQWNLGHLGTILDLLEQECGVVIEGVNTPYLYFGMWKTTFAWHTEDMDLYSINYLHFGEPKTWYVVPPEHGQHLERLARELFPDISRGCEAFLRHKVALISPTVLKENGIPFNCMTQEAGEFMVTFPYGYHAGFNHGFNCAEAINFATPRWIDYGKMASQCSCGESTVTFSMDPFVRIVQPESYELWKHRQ
ALDH1A1 block: ALDH1A1 (human) enzyme inhibition; P00352; Purified ALDH1A1, NADH fluorescence, propionaldehyde substrate; Potency, µM (top dose mostly 75.3 µM), without a hit: at the highest dose activity, negative = inhibition, actives largely listed as inhibitors; actives 7.3% (n = 220,000); AID 1030;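 note: potency is the fitted concentration of half-maximal effect; plate controls were no enzyme wells and a reference inhibitor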
The depositor's hits bear a star; ? = inconclusive; . = not tested or not shown; [ ] = another dose, or the depositor's remark. Unless noted, calls come from the whole dose curve; as a rule, active = well fitted inhibition curve with a large enough effect (not every such curve was filed as active); inconclusive = small, poorly fitted or top-dose-only effect, or another doubt; inactive = no such curve, though single readings can be large or run the other way. Unless noted, % is set by controls: 0 for no effect and ±100 for the full control effect.

SMILES	PNC inhibitor	HPGD inh	KDM4E inh	ALDH1A1 block
Cc1nc2sccn2c1P(c1c(C)nc2sccn12)c1c(C)nc2sccn12	-80*	4%	-3%	10%
Cc1nnc(SCC(=O)Nc2sc3c(c2C#N)CCCCC3)n1N	23	-7%	-5%	22µM*
Cn1nnc2cc(C(=O)N3CCCCCC3)ccc21	?	3.2µM*	-1%	1%
Cc1nc(Cl)c2c(n1)N(CC(N)=O)C(=O)CO2	-109*	-6%	8%	7%
Cc1ccc(S(=O)(=O)CC(=O)c2cc(C)c(O)c(C)c2)cc1	.	.	-18%	1.8µM*
COc1cccc(/C=N/NC(=O)c2cnccn2)c1O	.	.	11µM*	.
Cc1ccc(CNC(=O)[C@H]2C[C@@H]2[C@H](NP(=O)(c2ccccc2)c2ccccc2)c2ccccc2)c(F)c1F	.	-8%	7%	-5%
Cc1cc(C2=NNC(=NC3CC3)SC2)c(C)n1-c1ccccc1F	-27	?	5%	8.9µM*
C/C(=N\NC(=O)c1ccncc1)c1ccc2ccccc2c1O	.	-12%	.	3%[13.5 µM]
COc1ccc(C(c2nnnn2CC2CCCO2)N2CCC(C(N)=O)CC2)cc1 (stereo unspecified)	16	1%	5%	1%
Cc1ccc(Cn2nnc3c(=O)[nH]c(C4CCN(S(=O)(=O)c5cc(C)ccc5C)CC4)nc32)cc1	44	22µM*	-2%	-6%
NNC(=O)c1cccc(COc2ccccc2Br)c1	30	-4%	18%	3.5µM*
COc1ccc(S(=O)(=O)NCCSC(C)(C)C)c(Cl)c1Cl	-8	?	-3%	2.4µM*
O=c1c(-c2cc(F)cc(F)c2)nc2cncnc2n1C1CC1	.	.	.	9%
Cc1ccc(NC(=O)COC(=O)C(NS(=O)(=O)c2ccc(Cl)cc2)C(C)O)cc1C (stereo unspecified)	?	-7%	-9%	1.3µM*
CCn1c(=O)c([N+](=O)[O-])c(NC2CCS(=O)(=O)C2)c2ccccc21 (stereo unspecified)	.	.	7%	.
COc1nccnc1NS(=O)(=O)c1ccc(NC(=S)NC(=O)c2ccc(F)c(F)c2)cc1	-15	-5%	-3%	?
Cc1cc(=O)oc2ccc(OCC(=O)N3CCc4ccccc43)cc12	13	-20%	-13%	16µM*
Cc1cc(C)n2nc(SCC(=O)N(C)C)nc2n1	?	-3%	-6%	0%
COc1ccc(NC(=S)N/C(=N/S(=O)(=O)c2ccc(C)cc2)c2ccccc2)cc1	.	.	-14%	?
O=C1CCC[C@H]2OC12[C@@H](O)CCc1ccccc1 (stereo partly specified)	.	.	.	23%[13.5 µM]
CC(Oc1ccc(-c2ccccc2)c(F)c1)c1ccn(S(=O)(=O)c2ccc(F)cc2)n1 (stereo unspecified)	-100*	-13%	1%	1%
O=C(Cn1cnc2ccccc2c1=O)c1cccs1	?	-13%	5%	-5%
COc1cccc(Cn2nnc(C(=O)NCc3ccccc3Cl)c2N)c1	13	-3%	-12%	1%
CC(=O)NC1=NN(C(C)=O)C2(S1)C(=O)N(CC(C)C)c1ccc(C)cc12 (stereo unspecified)	.	.	0%	.
SMILES	PNC inhibitor	HPGD inh	KDM4E inh	ALDH1A1 block
Cc1[nH]n(-c2ccccc2)c(=O)c1C=Nc1cccc2cccnc12	-14	-19%	?	-10%
COc1ccccc1NC(=O)C1=C(C)Nc2nnnn2C1c1ccccn1 (stereo unspecified)	-25	-3%	3%	13µM*
CCOc1ccc(-c2csc(N)c2C(=O)OC)cc1	47	14µM*	-17%	22µM*
O=C1[C@@H]2[C@H](C(=O)N1O)[C@H]1C=C[C@@H]2C1	33	-9%	-1%	0.63µM*
COc1ccc(/C=C2\N=C3CCCCCN3C2=O)cc1OC	4	-17%	5%	14µM*
C#C[C@]1(OC(C)=O)CCC2C3CCC4=CC(=O)CCC4C3CC[C@]21C (stereo partly specified)	.	-3%	-7%	-10%
C/C(=N\NC(=O)CSCc1ccc([N+](=O)[O-])cc1)c1ccccc1O	7	-18%	25µM*	-7%
COCCNC(=O)Cn1cc(C(=S)N2CCOCC2)c2ccccc21	.	.	-5%	32µM*
Cc1ccccc1C(=O)/C=C1/SCC(=O)N1C	.	.	-7%	8%
CC1CN(C(=O)c2ccc(COc3ccc4ccccc4c3)o2)CC(C)O1 (stereo unspecified)	.	.	-8%	?
CCN(CC)CCCC(C)NC(=O)c1ccc(Cc2nc3ccccc3[nH]2)cc1 (stereo unspecified)	.	-1%	.	-1%
CCN(CC)S(=O)(=O)c1cccc(NC2=NCC(C)S2)c1 (stereo unspecified)	.	.	0%	-3%
COc1ccc(C(=O)Nc2cccc(-c3cc4ccccc4oc3=O)c2)cc1[N+](=O)[O-]	43	?	5%	?
